# In PubChem BioAssay (Tox21):
# Results filed as inconclusive are left out. Entries that show only a call come without a potency. The source made the active and inactive calls. Unless noted, calls follow the shape of the dose curve; as a rule, active = well fitted curve in the direction sought with a large enough effect in the repeat runs; inconclusive = weak or mixed curves; inactive = no such curve, though single readings can be large; an effect the other way counts as inactive or inconclusive.
# How the values were obtained:
# [1] = target: Retinoic acid receptor RXR-alpha (Homo sapiens) (UniProt P19793); assay: qHTS assay to identify small molecule agonists of the RXR signaling pathway (AID 1159527; calls by dose curve; also: nearly all actives have a fitted effect of over 35% in size)
# In short: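 Beta-lactamase reporter assay, agonist format. Engineered HEK 293T line, charcoal-stripped FBS at 2%, overnight (16 hr) exposure, fluorescence at 460 and 530 nm after 405 nm excitation.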
# [2] = qHTS assay to identify small molecule agonists of the RXR signaling pathway - cell viability counter screen (AID 1159529);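 also: HEK 293T cells carrying an RXR-alpha UAS beta-lactamase reporter; series mostly up to about 77 µM; nearly all actives have a fitted effect of over 50% in size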
# In short: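 Same-well viability check after the LiveBLAzer FRET read: CellTiter-Glo added, luminescence measured after 30 min at room temperature. Reporter HEK 293T cells had been treated with compounds for 16 hr following a 5 hr preincubation.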
# [3] = qHTS assay to identify small molecule antagonists of the retinoid acid receptor (RAR) signaling pathway - cell viability counter screen (AID 1159551); also: nearly all actives have a fitted effect of over 35% in size
# In short: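 C3RL4 RARE-luciferase line; cpds + retinol 1 uM final, 6 h, 37 C/5% CO2; CellTiter-Glo ATP luminescence, 30 min RT.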
# [4] = target: Luciferin 4-monooxygenase (Photinus pyralis) (UniProt P08659); assay: qHTS assay to identify small molecule inhibitors of firefly luciferase (AID 1224835); also: series mostly up to about 120 µM; nearly all actives have a fitted effect of over 25% in size
# In short: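 Inhibition of purified Photinus luciferase is measured by luminescence. Substrate levels (D-luciferin, ATP) sit at their KM values. Each compound is tested in a concentration series.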
# [5] = qHTS assay to identify small molecule agonists of the constitutive androstane receptor (CAR) signaling pathway - cell viability counter screen (AID 1224836); also: series mostly up to about 92 µM; nearly all actives have a fitted effect of over 45% in size
# In short: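 Compound titrations (15 concentrations) went onto HepG2-CYP2B6-hCAR cells 4 h after seeding, alongside PK11195 at a final 0.75 uM; a 23 h, 37 C/5% CO2 incubation preceded CellTiter-Fluor viability measurement.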
# [6] = qHTS assay to identify small molecule antagonists of the constitutive androstane receptor (CAR) signaling pathway - cell viability counter screen (AID 1224837); also: series mostly up to about 92 µM; nearly all actives have a fitted effect of over 45% in size
# In short: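 Read-out: CellTiter-Fluor fluorescence after 23 hr at 37 C/5% CO2. Cells: HepG2 double-stable for hCAR and CYP2B6-2.2kb. Compounds tested at 15 concentrations in the presence of CITCO, final concentration 50 nM.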
# [7] = target: Nuclear receptor subfamily 1 group I member 3 (Homo sapiens) (UniProt Q14994); assay: qHTS assay to identify small molecule antagonists of the constitutive androstane receptor (CAR) signaling pathway (AID 1224838);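 also: HepG2 cells stably expressing hCAR with CYP2B6 luciferase reporter stimulated by CITCO; nearly all actives have a fitted effect of over 40% in size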
# In short: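 Read-out: ONE-Glo luciferase luminescence after 30 min at room temperature. HepG2-CYP2B6-hCAR double-stable cells, compounds in 15-point titration plus 50 nM CITCO final, 24 h at 37 C/5% CO2.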
# [8] = target: Nuclear receptor subfamily 1 group I member 3 (Homo sapiens) (UniProt Q14994); assay: qHTS assay to identify small molecule agonists of the constitutive androstane receptor (CAR) signaling pathway (AID 1224839);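 also: HepG2 cells stably carrying human CAR and a CYP2B6 luciferase reporter; series mostly up to about 92 µM; nearly all actives have a fitted effect of over 15% in size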
# In short: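 In this screen, CAR-driven CYP2B6 promoter activity is measured by luminescence in HepG2-CYP2B6-hCAR cells after 24 h with test compounds and 0.75 uM PK11195 (final concentration).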
# [9] = qHTS assay to identify small molecule antagonists of the estrogen related receptor signaling pathway with the pleiotropic PPARgamma coactivator (PGC) from Tox21 10K library - cell viability counter screen (AID 1224840; active = well fitted cell-killing curve with a large enough effect in the repeat runs, not every such curve was filed as active; also: nearly all actives have a fitted effect of over 40% in size)
# In short: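 Fluorescence read-out of CellTiter-Fluor viability reagent, added after cells had been exposed to compound in DMSO for 17.5 h at 37 C; 30 min development at 37 C/5% CO2. Cells: PGC/ERR line, 2,000/well.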
# [10] = qHTS assay to identify small molecule antagonists of the estrogen related receptor signaling pathway with the pleiotropic PPARgamma coactivator (PGC) from Tox21 10K library (AID 1224841; call rule not given here; also: series mostly up to about 92 µM; actives are mostly falling curves and most rising ones were filed inactive; nearly all actives have a fitted effect of over 50% in size)
# In short: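 Luminescence read-out (One-Glo luciferase reagent, 30 min at room temperature) from PGC/ERR cells exposed to DMSO-dissolved test compounds for 18 h at 37 C; cells, 2,000 per well, had been preincubated 6 h before compound transfer.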
# [11] = qHTS assay to identify small molecule agonists of the estrogen related receptor signaling pathway with the pleiotropic PPARgamma coactivator (PGC) from Tox21 10K library (AID 1224842); also: nearly all actives have a fitted effect of over 15% in size
# In short: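 Luminescence from One-Glo (30 min, room temperature) measured after PGC/ERR cells had 18 h at 37 C with pinned compound (23 nL in DMSO). Cells had been seeded at 2,000 per well and pre-incubated 6 h.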
# [12] = qHTS assay to identify small molecule antagonists of the estrogen related receptor (ERR) signaling pathway from Tox21 library - cell viability counter screen (AID 1224834); also: nearly all actives have a fitted effect of over 30% in size
# In short: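 Multiplexed viability counter screen in ERR cells: 17.5 h compound exposure at 37 C, CellTiter-Fluor added, 30 min at 37 C/5% CO2, fluorescence read.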
# [13] = target: Thyrotropin receptor (Homo sapiens) (UniProt P16473); assay: qHTS assay to identify small molecule agonists of the thyroid stimulating hormone receptor (TSHR) signaling pathway (AID 1224843; calls by dose curve; also: nearly all actives have a fitted effect of over 45% in size)
# In short: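 A cell-based cAMP HTRF format was run in TSHR-transfected HEK293 cells, 800 per well. Treatment: 30 min, room temperature. Detection: 1 h with labelled cAMP and anti-cAMP cryptate. Concentration-response over 15 points, three replicates.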
# [14] = qHTS assay to identify small molecule agonists of the retinoic acid receptor (RAR) signaling pathway (AID 1159553); also: potency is read from the fitted curve at half-maximal effect
# In short: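 RARE-luc C3RL4 cells; overnight attachment 37 C/5% CO2; compound (DMSO) 6 hr; luciferase reagent, 30 min RT; luminescence read-out.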
# [15] = qHTS assay to identify small molecule antagonists of the retinoic acid receptor (RAR) signaling pathway (AID 1159552; also: nearly all actives have a fitted effect of over 50% in size)
# In short: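 Readout: luciferase luminescence, 30 min post-reagent at RT. Setup: C3RL4 RARE reporter cells, compounds plus retinol 1 uM final, 6 hr incubation at 37 C and 5% CO2.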
# Thyrotropin receptor (Homo sapiens), sequence (P16473 whole entry, looked up): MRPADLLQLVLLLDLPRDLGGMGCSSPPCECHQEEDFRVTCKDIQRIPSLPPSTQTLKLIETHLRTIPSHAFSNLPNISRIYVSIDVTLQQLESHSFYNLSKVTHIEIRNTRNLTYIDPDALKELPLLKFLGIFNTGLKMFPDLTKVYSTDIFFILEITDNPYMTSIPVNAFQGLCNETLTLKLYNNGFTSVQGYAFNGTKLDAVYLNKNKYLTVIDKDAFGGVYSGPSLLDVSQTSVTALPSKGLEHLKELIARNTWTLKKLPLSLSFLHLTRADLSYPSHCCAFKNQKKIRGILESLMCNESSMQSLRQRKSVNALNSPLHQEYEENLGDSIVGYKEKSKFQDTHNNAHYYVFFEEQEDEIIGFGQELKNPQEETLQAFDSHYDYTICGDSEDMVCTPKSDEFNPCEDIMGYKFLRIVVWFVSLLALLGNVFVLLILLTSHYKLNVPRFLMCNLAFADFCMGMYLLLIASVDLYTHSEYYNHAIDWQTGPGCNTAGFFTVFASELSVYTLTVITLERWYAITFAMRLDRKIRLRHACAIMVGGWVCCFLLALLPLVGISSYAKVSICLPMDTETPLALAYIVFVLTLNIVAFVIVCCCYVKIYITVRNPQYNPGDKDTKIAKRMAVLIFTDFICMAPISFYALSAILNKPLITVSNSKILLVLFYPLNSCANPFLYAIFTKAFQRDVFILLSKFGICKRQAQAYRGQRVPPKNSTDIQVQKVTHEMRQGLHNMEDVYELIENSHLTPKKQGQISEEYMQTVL
# Nuclear receptor subfamily 1 group I member 3 (Homo sapiens), sequence (Q14994 whole entry, looked up): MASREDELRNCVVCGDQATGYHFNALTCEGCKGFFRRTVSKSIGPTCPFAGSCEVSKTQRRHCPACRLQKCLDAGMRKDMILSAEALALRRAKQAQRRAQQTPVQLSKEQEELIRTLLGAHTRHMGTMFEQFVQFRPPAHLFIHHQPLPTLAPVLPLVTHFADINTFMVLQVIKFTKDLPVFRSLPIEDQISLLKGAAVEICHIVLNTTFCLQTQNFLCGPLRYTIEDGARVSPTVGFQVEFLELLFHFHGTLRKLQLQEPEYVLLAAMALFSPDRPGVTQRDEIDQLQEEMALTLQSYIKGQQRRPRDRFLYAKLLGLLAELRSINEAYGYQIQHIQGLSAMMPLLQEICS
# Luciferin 4-monooxygenase (Photinus pyralis), sequence (P08659 whole entry, looked up): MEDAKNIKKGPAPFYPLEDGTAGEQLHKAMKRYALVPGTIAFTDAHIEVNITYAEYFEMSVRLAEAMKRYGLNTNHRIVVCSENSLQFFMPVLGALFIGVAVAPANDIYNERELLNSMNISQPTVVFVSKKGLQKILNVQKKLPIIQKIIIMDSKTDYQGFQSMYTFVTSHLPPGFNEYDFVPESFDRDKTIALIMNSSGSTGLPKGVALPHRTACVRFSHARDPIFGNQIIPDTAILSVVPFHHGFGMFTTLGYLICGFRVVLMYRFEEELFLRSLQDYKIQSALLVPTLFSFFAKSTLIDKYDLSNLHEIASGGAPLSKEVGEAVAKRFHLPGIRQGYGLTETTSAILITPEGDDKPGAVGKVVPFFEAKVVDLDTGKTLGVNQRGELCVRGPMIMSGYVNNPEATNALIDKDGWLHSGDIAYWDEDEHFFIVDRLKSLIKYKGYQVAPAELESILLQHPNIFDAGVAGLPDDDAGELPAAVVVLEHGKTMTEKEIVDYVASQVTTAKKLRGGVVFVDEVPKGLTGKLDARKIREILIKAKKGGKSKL
# Retinoic acid receptor RXR-alpha (Homo sapiens), sequence (P19793 whole entry, looked up): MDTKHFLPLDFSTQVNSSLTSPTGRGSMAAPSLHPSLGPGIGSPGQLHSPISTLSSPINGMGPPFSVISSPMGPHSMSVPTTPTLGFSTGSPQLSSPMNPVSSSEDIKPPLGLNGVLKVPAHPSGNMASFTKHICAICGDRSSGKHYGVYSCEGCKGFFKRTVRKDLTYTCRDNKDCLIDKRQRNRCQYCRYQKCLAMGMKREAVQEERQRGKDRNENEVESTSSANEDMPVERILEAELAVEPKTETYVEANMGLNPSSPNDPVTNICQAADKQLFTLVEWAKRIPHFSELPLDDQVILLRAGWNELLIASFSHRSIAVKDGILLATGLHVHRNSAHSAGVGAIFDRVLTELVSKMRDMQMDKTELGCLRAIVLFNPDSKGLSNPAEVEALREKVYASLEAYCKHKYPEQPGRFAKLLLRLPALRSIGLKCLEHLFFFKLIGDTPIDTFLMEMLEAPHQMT
Structure (SMILES),Potency [1],outcome [2],outcome [3],Potency [4],Potency [5],Potency [6],outcome [7],Potency [8],outcome [9],Potency [10],outcome [11],Potency [12],Potency [13],Potency [14],outcome [15]
CCCCN,inactive,inactive,inactive,inactive,inactive,inactive,inactive,inactive,inactive,inactive,inactive,,,,
COc1ccc(Br)c(C)c1,inactive,inactive,inactive,,inactive,inactive,inactive,inactive,inactive,inactive,inactive,inactive,inactive,,
Cc1cccc(OCC(O)CNC(C)(C)C)c1C (centres undefined),inactive,inactive,inactive,,inactive,inactive,inactive,inactive,inactive,,,inactive,inactive,,
CC(CO)c1ccccc1 (centres undefined),inactive,inactive,inactive,inactive,inactive,inactive,inactive,,inactive,,,inactive,inactive,,
C=C1CC/C=C(\C)CC[C@@H]2[C@@H]1CC2(C)C,inactive,inactive,inactive,,inactive,inactive,inactive,inactive,inactive,inactive,inactive,inactive,inactive,,
CCOC(=O)[C@H](CCc1ccccc1)N[C@@H](C)C(=O)N1C(=O)N(C)C[C@H]1C(=O)O,inactive,inactive,inactive,inactive,inactive,inactive,inactive,inactive,inactive,,,,inactive,,
COCCOCCOCCOCCO,inactive,inactive,inactive,inactive,inactive,inactive,inactive,,inactive,,,inactive,inactive,,
CCC(CC)CO,inactive,inactive,inactive,inactive,inactive,inactive,inactive,inactive,inactive,,,,inactive,,
O=C(CCN1CCN(CCO)CC1)N1c2ccccc2Sc2ccc(C(F)(F)F)cc21,inactive,inactive,inactive,,inactive,inactive,inactive,,inactive,,,,inactive,,
O=C(CS(=O)Cc1ccco1)NC/C=C\COc1cc(CN2CCCCC2)ccn1 (centres undefined),inactive,inactive,inactive,inactive,,inactive,inactive,,inactive,inactive,inactive,,inactive,,
CCNC(=O)C1CC(C)CCC1C(C)C (centres undefined),inactive,inactive,inactive,inactive,,inactive,inactive,inactive,inactive,inactive,inactive,inactive,inactive,,
Cc1ccc(S(=O)(=O)O)c(C)c1,inactive,inactive,inactive,inactive,inactive,inactive,inactive,,inactive,inactive,inactive,,inactive,,
C=C(C)C(=O)OCCNC(C)(C)C,inactive,inactive,inactive,,inactive,inactive,inactive,inactive,inactive,inactive,inactive,inactive,inactive,,
Nc1ccc(S(=O)(=O)Nc2ccc(Cl)nn2)cc1,inactive,inactive,inactive,inactive,inactive,inactive,inactive,,inactive,inactive,inactive,,,,
CCCCNC1CC(C)(C)NC(C)(C)C1,inactive,inactive,inactive,,inactive,inactive,inactive,inactive,inactive,inactive,inactive,,inactive,,
O=C1c2ccccc2C(=O)N1CCl,inactive,inactive,inactive,,inactive,inactive,inactive,inactive,inactive,inactive,inactive,inactive,,,
CC(=O)NCCCCCC(=O)O,inactive,inactive,inactive,inactive,inactive,inactive,inactive,,inactive,,,inactive,inactive,,

Structure (SMILES),Potency [1],outcome [2],outcome [3],Potency [4],Potency [5],Potency [6],outcome [7],Potency [8],outcome [9],Potency [10],outcome [11],Potency [12],Potency [13],Potency [14],outcome [15]
Cc1ccsc1/C=C/C1=NCCCN1C,inactive,inactive,inactive,inactive,,inactive,inactive,inactive,inactive,inactive,inactive,inactive,inactive,,
CC(C)CCCC(C)(C)O,inactive,inactive,inactive,inactive,inactive,inactive,inactive,,inactive,,,inactive,inactive,,
O=C(OCc1ccccc1)C(=O)OCc1ccccc1,inactive,inactive,inactive,inactive,,inactive,inactive,inactive,inactive,inactive,inactive,inactive,inactive,,
COc1cc2c(cc1OC)C(=O)CC2,inactive,inactive,inactive,inactive,inactive,inactive,inactive,inactive,inactive,,,,inactive,,
O=C1O[C@@H]2[C@@H](O)[C@H](O)O[C@@H]2[C@H]1O,inactive,inactive,inactive,,inactive,inactive,inactive,,inactive,inactive,inactive,inactive,inactive,,
C=C(C)C(=O)OCCOP(=O)(O)OCCOC(=O)C(=C)C,inactive,inactive,inactive,inactive,inactive,inactive,inactive,,inactive,inactive,inactive,inactive,inactive,,
CN(C)C(=O)CNC(=O)Cc1ccccc1,inactive,inactive,inactive,,inactive,inactive,inactive,inactive,inactive,,,inactive,inactive,,
ClCCCl,inactive,inactive,inactive,,inactive,inactive,inactive,,inactive,,inactive,,,,
CN(C)CCOCCO,inactive,inactive,inactive,,inactive,inactive,inactive,inactive,inactive,inactive,inactive,inactive,inactive,,
O=C(O)Cc1cn(-c2ccccc2)nc1-c1ccc(Cl)cc1,inactive,inactive,inactive,inactive,inactive,inactive,inactive,inactive,inactive,,,,inactive,,
CC(=C(CCOC(=O)C(C)C)SSC(CCOC(=O)C(C)C)=C(C)N(C=O)Cc1cnc(C)nc1N)N(C=O)Cc1cnc(C)nc1N,inactive,inactive,,inactive,inactive,inactive,inactive,inactive,inactive,inactive,inactive,inactive,inactive,inactive,
CCCC(=O)C(C)=O,inactive,inactive,,inactive,inactive,inactive,inactive,inactive,inactive,inactive,inactive,inactive,inactive,,
Nc1ccc2cc(S(=O)(=O)O)cc(O)c2c1,inactive,inactive,,,inactive,inactive,inactive,inactive,inactive,inactive,inactive,,,,inactive
OCCN(CCO)c1cccc(Cl)c1,inactive,inactive,,inactive,inactive,inactive,inactive,inactive,inactive,,,inactive,inactive,,
CCCCCCCCC(=O)Cl,inactive,inactive,,inactive,inactive,inactive,inactive,inactive,inactive,,inactive,inactive,,,
c1ccc2c(c1)ccc1c3ccccc3ccc21,,inactive,inactive,,inactive,inactive,inactive,,inactive,,,inactive,inactive,3.94 µM (active),inactive
COc1nccnc1NS(=O)(=O)c1ccc(N)cc1,inactive,inactive,,inactive,inactive,inactive,inactive,inactive,inactive,inactive,inactive,inactive,inactive,,
